How the values were obtained:
Assay in all cases: yeast three-hybrid, YBZ-1, SC-Leu-His + 0.5 mM 3-AT, 4 days
Conditions in all cases: tags: N-Gal4 AD-HA kept; label: inside an RPR1-promoter hybrid RNA with tandem MS2 sites; ssRNA
PUM1 PUF domain R1-RAT = PUM1 PUF domain R1-RAT (Homo sapiens, UniProt Q14671 828-1176, S863R;R864A;Q867T)
Method in brief: (§1)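 Matching RNA elements and Pumilio-1 PUF domain libraries, randomized at the three base-contacting residues of every repeat, were co-expressed from a centromeric plasmid in strain YBZ-1 (LexA–MS2 coat fusion, HIS3 reporter). The repeat regions were PCR-amplified and Illumina-sequenced from cells grown four days on SC-Leu (input) or SC-Leu-His + 0.5 mM 3-AT (selection). The interaction score is the log change in variant frequency from input to selection. It is computed in log2, with a pseudocount of 1 for absent variants.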

PUM1 PUF domain R1-NLR = PUM1 PUF domain R1-NLR (Homo sapiens, UniProt Q14671 828-1176, S863N;R864L;Q867R)
Method in brief: as §1

PUM1 PUF domain R4-GPG = PUM1 PUF domain R4-GPG (Homo sapiens, UniProt Q14671 828-1176, N971G;H972P;Q975G)
Method in brief: as §1

PUM1 PUF domain R5-RNT = PUM1 PUF domain R5-RNT (Homo sapiens, UniProt Q14671 828-1176, C1007R;R1008N;Q1011T)
Method in brief: as §1

PUM1 PUF domain R8-RRQ = PUM1 PUF domain R8-RRQ (Homo sapiens, UniProt Q14671 828-1176, N1122R;Y1123R)
Method in brief: as §1

PUM1 PUF domain R8-KRG = PUM1 PUF domain R8-KRG (Homo sapiens, UniProt Q14671 828-1176, N1122K;Y1123R;Q1126G)
Method in brief: as §1

PUM1 PUF domain R5-KFK = PUM1 PUF domain R5-KFK (Homo sapiens, UniProt Q14671 828-1176, C1007K;R1008F;Q1011K)
Method in brief: as §1

PUM1 PUF domain R5-DFY = PUM1 PUF domain R5-DFY (Homo sapiens, UniProt Q14671 828-1176, C1007D;R1008F;Q1011Y)
Method in brief: as §1

PUM1 PUF domain R6-TFG = biological target: T1, PUM1 PUF domain R6-TFG (Homo sapiens, UniProt Q14671 828-1176, N1043T;Y1044F;Q1047G)
T1 sequence: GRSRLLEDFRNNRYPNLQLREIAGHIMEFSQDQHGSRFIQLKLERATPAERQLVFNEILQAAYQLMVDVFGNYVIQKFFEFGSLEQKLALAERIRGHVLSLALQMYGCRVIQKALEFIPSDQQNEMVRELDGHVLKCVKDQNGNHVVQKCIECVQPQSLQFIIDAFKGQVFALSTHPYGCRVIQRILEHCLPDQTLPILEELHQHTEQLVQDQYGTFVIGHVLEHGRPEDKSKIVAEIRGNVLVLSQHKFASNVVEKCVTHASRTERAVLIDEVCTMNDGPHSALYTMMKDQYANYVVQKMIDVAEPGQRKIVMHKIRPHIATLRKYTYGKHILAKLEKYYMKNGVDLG
Method in brief: as §1

PUM1 PUF domain R3-GRY = PUM1 PUF domain R3-GRY (Homo sapiens, UniProt Q14671 828-1176, C935G;Q939Y)
Method in brief: as §1

GGCUAGAACUAGUGGAUCCCCCGGCGCCCGGCGGCUCGAGCCCGGGUAAGUGUAAAUUGUCUGCAUGCCGCCGGGCGCCAUGCCUGCAGGUCGACUCUAGAAAACAUG
binding signal (PUM1 PUF domain R1-RAT): 3.04 log2 enrichment (interaction score) | binding signal (PUM1 PUF domain R1-NLR): 3.68 log2 enrichment (interaction score)

GGCUAGAACUAGUGGAUCCCCCGGCGCCCGGCGGCUCGAGCCCGGGUAAGUGUACAUAGUCUGCAUGCCGCCGGGCGCCAUGCCUGCAGGUCGACUCUAGAAAACAUG
binding signal (PUM1 PUF domain R4-GPG): 2.28 log2 enrichment (interaction score)

GGCUAGAACUAGUGGAUCCCCCGGCGCCCGGCGGCUCGAGCCCGGGUAAGUGUAUAUAGUCUGCAUGCCGCCGGGCGCCAUGCCUGCAGGUCGACUCUAGAAAACAUG
binding signal (PUM1 PUF domain R4-GPG): 2.98 log2 enrichment (interaction score)

GGCUAGAACUAGUGGAUCCCCCGGCGCCCGGCGGCUCGAGCCCGGGUAAGUGUCAAUAGUCUGCAUGCCGCCGGGCGCCAUGCCUGCAGGUCGACUCUAGAAAACAUG
binding signal (PUM1 PUF domain R5-RNT): 2.85 log2 enrichment (interaction score)

GGCUAGAACUAGUGGAUCCCCCGGCGCCCGGCGGCUCGAGCCCGGGUAAGCGUAAAUAGUCUGCAUGCCGCCGGGCGCCAUGCCUGCAGGUCGACUCUAGAAAACAUG
binding signal (PUM1 PUF domain R8-RRQ): 2.97 log2 enrichment (interaction score) | binding signal (PUM1 PUF domain R8-KRG): 4.19 log2 enrichment (interaction score)

GGCUAGAACUAGUGGAUCCCCCGGCGCCCGGCGGCUCGAGCCCGGGUAAGUGUAAAUCGUCUGCAUGCCGCCGGGCGCCAUGCCUGCAGGUCGACUCUAGAAAACAUG
binding signal (PUM1 PUF domain R1-RAT): 4.37 log2 enrichment (interaction score)

GGCUAGAACUAGUGGAUCCCCCGGCGCCCGGCGGCUCGAGCCCGGGUAAGUGUAAAUGGUCUGCAUGCCGCCGGGCGCCAUGCCUGCAGGUCGACUCUAGAAAACAUG
binding signal (PUM1 PUF domain R1-RAT): 2.45 log2 enrichment (interaction score)

GGCUAGAACUAGUGGAUCCCCCGGCGCCCGGCGGCUCGAGCCCGGGUAAGUGUUAAUAGUCUGCAUGCCGCCGGGCGCCAUGCCUGCAGGUCGACUCUAGAAAACAUG
binding signal (PUM1 PUF domain R5-KFK): 5.11 log2 enrichment (interaction score) | binding signal (PUM1 PUF domain R5-DFY): 4.07 log2 enrichment (interaction score) | binding signal (PUM1 PUF domain R5-RNT): 3.11 log2 enrichment (interaction score)

GGCUAGAACUAGUGGAUCCCCCGGCGCCCGGCGGCUCGAGCCCGGGUAAGUGUAAAUAGUCUGCAUGCCGCCGGGCGCCAUGCCUGCAGGUCGACUCUAGAAAACAUG
binding signal (PUM1 PUF domain R6-TFG): 5.01 log2 enrichment (interaction score) | binding signal (PUM1 PUF domain R8-RRQ): 1.1 log2 enrichment (interaction score) | binding signal (PUM1 PUF domain R4-GPG): 5.02 log2 enrichment (interaction score) | binding signal (PUM1 PUF domain R5-DFY): 2.71 log2 enrichment (interaction score) | binding signal (PUM1 PUF domain R5-RNT): 2.05 log2 enrichment (interaction score) | binding signal (PUM1 PUF domain R8-KRG): 1.8 log2 enrichment (interaction score) | binding signal (PUM1 PUF domain R3-GRY): 4.27 log2 enrichment (interaction score)

Reference: PMC8384837, “Expanding the binding specificity for RNA recognition by a PUF domain”
